p53 reactivation: restores transcriptional activity of mutant p53 | H1299 p53-A138V BP100-luciferase reporter, luminescence, 24 h | AID 504706 | hit rate 0.063% among 320,000 | Potency, µM (top dose mostly 92.2 µM), for inactives: at the highest dose activity change, positive = activation, actives largely listed as activators; note: potency is the fitted concentration of half-maximal effect; % of control where 0% means no effect; nearly all actives have a fitted effect of over 45% in size
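p53-null H1299 cells stably carrying temperature-sensitive p53-A138V and a BP100-luciferase reporter were pinned with compounds (4-point, 1:5 series) and held 24 hrs at 37 deg C. Luminescence was read 10 min after detection reagent.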
ClpP mod: qHTS Assay for Activators of ClpP | ATP-dependent Clp protease proteolytic subunit (Bacillus subtilis (strain 168)), P80244 | purified B. subtilis ClpP, FRET peptide cleavage, 20 min | Potency, µM (doses to about 57.5 µM), inactives show at the top dose activity change, negative = active | hit rate 1.9% among 340,000 | AID 651965, 2013; active = well fitted falling curve with a large enough effect; inconclusive = small, poorly fitted or top-dose-only effect; inactive = no such curve, though single readings can be large or run the other way; note: potency is the fitted concentration of half-maximal effect; the source files actives as falling curves though it sought activators and does not explain the sign; nearly all actives have a fitted effect of over 65% in size
Target sequence (P80244 whole entry, looked up): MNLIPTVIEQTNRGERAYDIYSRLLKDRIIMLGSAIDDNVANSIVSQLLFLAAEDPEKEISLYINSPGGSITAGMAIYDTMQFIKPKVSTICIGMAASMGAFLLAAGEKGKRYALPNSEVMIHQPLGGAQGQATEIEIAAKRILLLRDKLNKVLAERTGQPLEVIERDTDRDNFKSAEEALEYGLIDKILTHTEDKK
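ClpP 10 microg/mL final, pH 8 Tris/KCl buffer with BSA, glycerol, Tween-20; compound pinned in; FRET-FV substrate; RT 20 min; Ex320/Em430; ΔFRET vs ADEP 5.8 microM, DMSO, no enzyme.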
GLP1R inv ag: acts as inverse agonist at human GLP-1 receptor. HEK293 GLP-1R CRE-luciferase, luminescence, 24 h; GLP-1R form is constitutively active. P43220. hit rate 1.6% among 410,000. Potency, µM (highest dose often 38.3 µM), inactives show at the top dose activity change, negative = inhibition, actives largely listed as inhibitors; note: potency is the fitted concentration of half-maximal effect; % is set by controls: 0 for no effect and ±100 for the full control effect; nearly all actives have a fitted effect of over 55% in size
Target sequence (P43220 whole entry, looked up): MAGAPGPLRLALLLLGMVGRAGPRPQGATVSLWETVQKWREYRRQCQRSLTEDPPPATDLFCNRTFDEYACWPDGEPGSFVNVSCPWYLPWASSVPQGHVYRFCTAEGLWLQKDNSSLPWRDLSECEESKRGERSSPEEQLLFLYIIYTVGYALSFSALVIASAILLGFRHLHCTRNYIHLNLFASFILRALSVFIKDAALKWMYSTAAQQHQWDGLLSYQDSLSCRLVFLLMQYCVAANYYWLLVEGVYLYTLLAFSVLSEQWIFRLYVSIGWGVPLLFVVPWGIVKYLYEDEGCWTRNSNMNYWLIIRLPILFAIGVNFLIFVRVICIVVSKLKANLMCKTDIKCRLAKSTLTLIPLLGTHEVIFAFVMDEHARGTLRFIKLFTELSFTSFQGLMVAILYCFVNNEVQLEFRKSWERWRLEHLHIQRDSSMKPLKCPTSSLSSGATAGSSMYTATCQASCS
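HEK293 cells stably co-expressing a cAMP-responsive luciferase reporter and constitutively active GLP-1R were seeded, incubated 12 h, then exposed to compounds for 24 h at 37 C. Luminescence was read 12 min after detection reagent; inverse agonists lower signal.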
GLP1R ag: agonists of human GLP-1 receptor | P43220 | HEK293 GLP-1R CRE-luciferase, luminescence, 4-6 h; cells express a hypersensitive GLP-1R form | Potency, µM (titrated, usually from 45.6 µM), without a hit: top-dose activation, usual class: activators | hit rate 0.007% among 380,000 | AID 624172; note: potency is the fitted concentration of half-maximal effect; % of control where 0% means no effect
GLP1R cytotox: cytotoxic in the GLP-1 receptor inverse agonist counter-screen. HEK293 cAMP-luciferase reporter cells, luminescence, 24 h. Potency, µM (series often up to 38.3 µM), for the others: top-dose activity change, negative = inhibition, most hits filed as inhibitors. hit rate 0.13% among 410,000;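 note: loss of luciferase light is scored as toxicity; potency is the fitted concentration of half-maximal effect; % is set by controls: 0 for no effect and ±100 for the full control effect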
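Cells in DMEM/10% Nu serum/1% pen-strep, 1536-well format. Pre-incubated 12 h, dosed with 23 nL compound, incubated a further 24 h. Luciferase detection, 12 min at room temp, luminescence.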
LDHA inh: LDHA (human) enzyme inhibition; P00338; purified LDHA, NADH/diaphorase-resazurin fluorescence; active compounds read low; activity change, % (values are at about 110 or 230 µM); hit rate 0.15% among 480,000; AID 1347041; in the data active = activity change below about -30%; inconclusive = mostly about -25% to -30%;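 note: plate controls were DMSO wells for no effect and wells without enzyme for full effect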
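LDH5 2 nM; NADH 0.06 mM, pyruvate 0.2 mM; 200 mM Tris pH 7.4, EDTA, Tween-20; 5 min RT. Detection: diaphorase 0.133 mg/mL + resazurin 37 µM, fluorescence ex540/em590 at 0 and 20 min; normalized to enzyme-free and DMSO wells.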
An asterisk follows results filed as active; ? = inconclusive; · = no result given; ! = not active in a repeat. Compounds with a hit are over-represented: about 2.9% of the library has one in this group of screens. Unless noted, calls come from the whole dose curve; as a rule, active = well fitted curve in the direction sought with a large enough effect; inconclusive = small, poorly fitted or top-dose-only effect, or another doubt; inactive = no such curve, though single readings can be large; an effect the other way counts as inactive or inconclusive.

SMILES | p53 reactivation | ClpP mod | GLP1R inv ag | GLP1R ag | GLP1R cytotox | LDHA inh
CCOc1cc(CNCCc2c[nH]c3ccccc23)ccc1OC | · | · | · | · | · | 4.1
COC(=O)c1cn(Cc2ccc(F)cc2)c2ccccc12 | · | 2.4% | 11.2µM* | 15.6% | 2.2% | -0.5
Cc1ccc(C(=O)C2CN3CCC2CC3)cc1 (stereo not drawn) | 11.8% | -0.3% | 7.08µM* | 2.1% | -9.5% | -1.2
COc1cccc(C(=O)C2CCCN(Cc3ccccn3)C2)c1 (stereo not drawn) | 0.2% | · | ? | 4.7% | ? | -6.6
COC(=O)C1C(O)CC2CCC1N2C (stereo not drawn) | 7.1% | 0.2% | 3.8% | 5.3% | 6.3% | -8.7
CCOc1cc(/C=C2\SC(=S)N(NC(=O)c3cccnc3)C2=O)ccc1O | -3.8% | · | 4.1% | 2.2% | 11.2µM* | -0.9
COc1ccccc1CC(=O)Nc1ccc([N+](=O)[O-])cc1O | 5.8% | · | ? | -0.2% | ? | 22.0
CCCCC(=O)N/N=C/c1c(O)n(CCc2ccc(OC)c(OC)c2)c(=O)[nH]c1=O | -7.3% | · | 20.1% | 4.5% | 19.4% | -4.9
Cc1ccc(C)c(Cn2c(C(=O)O)c(C=O)c3ccccc32)c1 | -2.3% | -6.1% | -15.2% | 0.0% | 0.7% | -3.0
CC(C)N(C(=O)CCl)c1ccccc1 | · | -0.9% | ? | 8.5% | -18.0% | -14.2
COc1ccc(CN2C(=O)NC(=O)/C(=C/c3ccc([N+](=O)[O-])o3)C2=O)cc1 | -2.0% | · | · | · | · | ·
CC[N+](C)(CC)CCCOC(=O)C(O)(c1ccccc1)C1CCCCC1 (stereo not drawn) | -3.8% | 1.2% | 7.3% | 4.7% | 6.5% | -82.5*
O=C1NC(=O)C(=Cc2cc(Cl)ccc2OCc2ccc(C(=O)O)cc2)C(=O)N1 | 13.5% | ? | -15.2% | -0.5% | -3.4% | -89.9*
CC1CCC(C(C)C)C(OC(=O)Cn2c(COc3ccccc3)[n+](C)c3ccccc32)C1 (stereo not drawn) | -13.8% | · | ? | -5.2% | ? | -0.9
CC1Oc2cc3c(-c4c(O)cc(O)c5c(O)c6c(cc45)OC(C)C(C)C6=O)c(O)cc(O)c3c(O)c2C(=O)C1C (stereo not drawn) | -8.7% | 0.4% | 12.6µM* | -0.5% | ? | 5.7
C[C@H]1[C@@H](OS(=O)(=O)O)C[C@@H]2C[C@H]([C@@H](O)c3cc(=O)[nH]c(=O)[nH]3)NC3=NC[C@H]1N32 | · | -1.1% | 2.51µM* | -10.0% | · | 1.3
Cc1cc(S(=O)(=O)NCC(C)C)ccc1OCC(=O)N1CCN(Cc2ccccc2)CC1 | -4.5% | 15.8µM* | ? | 3.6% | 3.7% | 1.3
CC(C)CCn1c(N)c(C(=O)NCc2cccs2)c2nc3ccccc3nc21 | -24.5% | 14.1µM* | 0.0% | 1.2% | 18.1% | 7.4
COC(=O)C1=C(c2ccc(-c3ccccc3)c(F)c2)C[C@@H]2CC[C@H]1N2C(=O)N1CCCCC1 | 8.9% | -10.5% | 11.2µM* | 6.0% | 2.0% | 0.7
O=C(OC1C2CCC1C1CN(CCc3ccccc3)CC12)c1ccccc1 (stereo not drawn) | 8.8% | 3.3% | ? | -0.1% | ? | -2.3
Cc1nn(-c2ccccc2)c2c1C(c1ccsc1)SCC(=O)N2 (stereo not drawn) | · | · | · | · | · | 2.6
Cc1cccc2nc(-c3ccccc3)c(-c3ccc(CN4CCC(n5c(=O)[nH]c6ccccc65)CC4)cc3)nc12 | · | 25.1µM* | ? | -2.3% | -6.5% | -0.4
CC(=O)c1ccccc1OCC(O)CN1CCN(CCN2C(=O)c3cccc4cccc(c34)C2=O)CC1 (stereo not drawn) | -7.8% | · | ? | -1.1% | 11.2µM* | -3.7
Cc1ccc(-c2nnc(N3CCN(c4ccccn4)CC3)c3ccccc23)cc1 | -5.4% | 1.6% | 8.91µM* | 0.6% | 11.2µM* | -4.8
COc1cc(C2c3cc4c(cc3CC3COC(=O)C32)OCO4)cc(OC)c1OC (stereo not drawn) | 13.2% | -0.9% | 0.282µM* | 20.4% | ? | -4.0
SMILES | p53 reactivation | ClpP mod | GLP1R inv ag | GLP1R ag | GLP1R cytotox | LDHA inh
OC(c1cccc(Cl)c1)(c1cccc(Cl)c1)C1CN2CCC1CC2 (stereo not drawn) | -10.0% | · | 3.98µM* | 9.5% | ? | 1.0
Cn1cccc1CNCCc1ccc(F)cc1 | -0.8% | -3.4% | -4.5% | 10.8% | 2.7% | 1.6
CCN1CCN(c2ccc([N+](=O)[O-])c3cnccc23)CC1 | · | · | · | · | · | 31.8
CN(C)C(Cc1ccccc1)C(=O)c1c[nH]c2ccccc12 (stereo not drawn) | 19.3% | 0.1% | 12.6µM* | -4.6% | 1.4% | 1.3
O=S(=O)(c1ccc(Cl)c(NC(=S)N/N=C/c2ccc(O)cc2)c1)N1CCOCC1 | 7.1% | -2.1% | ? | -60.0% | 10µM* | -2.0
Cc1ccc(-c2nc3ccccc3c(=O)n2-c2ccccn2)cc1 | -3.1% | 1.4% | -10.3% | 5.2% | -7.8% | -1.8
CC12CCC(O)CC1CCC1C2CCC2(C)C(C3=CC(=O)OC3)C(O)CC12O (stereo not drawn) | · | -3.3% | ? | -18.1% | -1.5% | -7.6
COC(=O)C(O)(c1ccc(NC(=O)Oc2ccccc2)cc1)C(F)(F)F (stereo not drawn) | 10.2% | 1.4% | -1.8% | 14.9% | -13.3% | -0.1
CCCCCCCCCCCCCCCCn1cc[n+](C)c1 | 0.7% | 1.2% | 7.08µM* | -3.1% | ? | 2.1
O=c1oc2ccccc2c(O)c1C(c1ccc([N+](=O)[O-])cc1)c1c(O)c2ccccc2oc1=O | -2.4% | · | ? | -4.9% | ? | -67.0*
CC(=O)c1cn(Cc2ccc(F)cc2)c2ccccc12 | · | -0.9% | ? | 1.0% | -1.3% | -8.6
C=CC[N+]1(C)CCC23c4c5ccc(O)c4O[C@H]2C(=O)CC[C@@]3(O)C1C5 (stereo partly drawn) | · | · | · | 20.3% | · | ·
Cc1ccccc1-n1c(/C=C/c2ccco2)nc2ccccc2c1=O | · | · | · | · | · | 11.4
C1=C(CCNCc2ccccc2)CCCC1 | 0.3% | -0.8% | 1.7% | -1.9% | 4.0% | -7.6

High-throughput results (PubChem)
